Results from the supplement of paper PMC6555819.

How the values were obtained:
Test in all cases: PBM binding z-score (relative to random genomic background probes); higher = stronger binding; sequences stand for … in GC…GCGATTGACAGCGTAGAATGAAGG
[1] = system: FXR:RXRa (NR concentration 270 nM, RXRa partner concentration 90 nM)
In short: (§1)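 Probes were double-stranded and carried 34-nt variable regions with direct-repeat seeds, single-nucleotide variants, half-site ablations and random human genomic background sequences, printed on custom Agilent 4×180K protein-binding microarrays. Arrays were incubated 1 h with ligand-free nuclear receptor dimers in PBS pH 7.4, 2% milk, 0.02% Triton X-100, 1 mM DTT, 0.2 mg/mL BSA and 0.4 mg/ml salmon testes DNA. Antibodies against each partner (one per run) detected binding, and scanned fluorescence was regression-normalized. Binding z-scores use the random background probes as reference.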

[2] = system: LXRa:RXRa (NR concentration 270 nM, RXRa partner concentration 90 nM)
In short: as §1

[3] = system: LXRa homodimer (NR concentration 270 nM)
In short: as §1

[4] = system: LXRb:RXRa (NR concentration 270 nM, RXRa partner concentration 90 nM)
In short: as §1

[5] = system: LXRb homodimer (NR concentration 270 nM)
In short: as §1

[6] = system: PPARa:RXRa (NR concentration 270 nM, RXRa partner concentration 90 nM)
In short: as §1

[7] = system: PPARg:RXRa (NR concentration 180 nM, RXRa partner concentration 90 nM)
In short: as §1

[8] = system: PPARg:RXRa 270nM:90nM, anti-RXR (NR concentration 270 nM, RXRa partner concentration 90 nM)
In short: as §1

[9] = system: PPARg:RXRa 30nM:10nM, anti-RXR (NR concentration 30 nM, RXRa partner concentration 10 nM)
In short: as §1

[10] = system: PPARg:RXRa 90nM:30nM, anti-RXR (NR concentration 90 nM, RXRa partner concentration 30 nM)
In short: as §1

[11] = system: PPARg:RXRa DBDmut IVT, anti-RXR (DBD mutation: RXRa K156A/R161A, NR concentration 270 nM, RXRa partner concentration 90 nM)
In short: as §1

[12] = system: PPARg:RXRa IVT, anti-PPARg (NR concentration 270 nM, RXRa partner concentration 90 nM)
In short: as §1

[13] = system: PPARg DBDmut:RXRa IVT, anti-PPARg (DBD mutation: PPARg1 K132A/R137A, NR concentration 270 nM, RXRa partner concentration 90 nM)
In short: as §1

[14] = system: PPARg DBDmut IVT, anti-PPARg (DBD mutation: PPARg1 K132A/R137A, NR concentration 270 nM)
In short: as §1

[15] = system: PPARg homodimer (NR concentration 180 nM)
In short: as §1

[16] = system: PXR:RXRa (NR concentration 270 nM, RXRa partner concentration 90 nM)
In short: as §1

[17] = system: PXR homodimer (NR concentration 270 nM)
In short: as §1

[18] = system: RARa:RXR (NR concentration 270 nM, RXRa partner concentration 90 nM)
In short: as §1

[19] = system: RARa homodimer (NR concentration 270 nM)
In short: as §1

[20] = system: RARb:RXRa (NR concentration 270 nM, RXRa partner concentration 90 nM)
In short: as §1

Sequence	PBM binding z-score [1]	PBM binding z-score [2]	PBM binding z-score [3]	PBM binding z-score [4]	PBM binding z-score [5]	PBM binding z-score [6]	PBM binding z-score [7]	PBM binding z-score [8]	PBM binding z-score [9]	PBM binding z-score [10]	PBM binding z-score [11]	PBM binding z-score [12]	PBM binding z-score [13]	PBM binding z-score [14]	PBM binding z-score [15]	PBM binding z-score [16]	PBM binding z-score [17]	PBM binding z-score [18]	PBM binding z-score [19]	PBM binding z-score [20]
CCTATTAGTTGACCATAAGGGCCACCGAAGCTCG	0.118	0.041	0.365	0.0156	0.659	0.169	0.368	0.219	0.231	0.304	0.171	0.5	0.477	0.579	1.36	-0.0446	0.497	0.206	1.88	1.02
CCAGACAGGTGAAAGTTAACTCAGTCTGGTACGC	-0.0765	0.237	-0.419	0.191	-0.617	2.21	2.62	4.15	1.99	3.83	1.64	1.56	-0.637	-0.25	0.325	0.141	-0.35	0.616	-0.352	1.04
ATCGCTAGGTAAAAGTTCAGTGAATCCCGAGGAT	0.352	1.06	0.677	0.618	-0.3	2.84	4.94	5.9	5.05	6.23	-0.272	1.63	0.14	-0.441	0.521	1.64	1.06	1.49	-0.726	2.04
CGTCAAAGTTCAACTAAGGTAACGCAAAGCACGC	7.01	6.31	4.34	4.15	1.94	5.28	5.24	5.67	2.5	4.74	0.641	2.32	0.717	0.408	3.08	5.42	3.81	4.22	1.83	5.15
AGAATGAGGCTACCAAAGATCAGGGAAACGCTTG	-0.398	0.883	-0.337	-0.482	-1.07	0.361	0.85	0.0255	-0.0527	0.1	1.61	0.854	0.153	-0.213	-0.49	-0.51	-0.439	-0.0885	-0.557	0.164
TCTTGGAGATCAAGCAGGTTAAGAAAGCCTGAGT	0.463	0.405	-0.249	0.297	-0.658	1.09	-0.253	1.39	2.35	1.84	1.33	-0.158	-0.0417	-0.978	-0.522	0.538	0.0928	0.684	-0.244	0.272
ATCGAAAGGTCGACGAGGTGAGTGTACACCGTTT	4.72	3.35	0.236	2.78	0.198	4.42	2.9	3.72	1.14	2.63	1.06	2.45	1.21	0.365	1.48	3.37	1.03	3.93	0.268	3.89
GCTGCTAGGCCAGGTTGGTCAGCTAACGGGTACG	-1	-1.03	-0.776	-1.31	-1.37	-1.27	-0.607	-1.01	-1.22	-1.17	-0.104	-0.575	-1.57	-1.24	-1.2	-1.06	-0.918	-0.979	-0.954	0.166
CCAGACAGGTAAAAGGTAACTCAGTCTGGTACGC	-0.0774	0.12	-0.25	0.125	-0.535	2.14	3.01	3.82	2.27	3.94	0.377	0.821	-0.535	-0.566	0.614	0.265	0.0427	0.712	0.346	0.382
CTCGAAAGGTCGTGCTCAGGTGAGTATACCAAAC	5.37	4.02	0.432	3.45	0.379	4.99	2.62	3.65	0.746	2.23	0.806	1.92	0.159	0.522	2.26	3.47	-0.155	4.39	0.399	3.9
TCATATAGGTAATACCGGTGAAAGTCGGCATCTA	0.519	0.637	0.169	0.726	0.0983	1.44	0.698	2.2	4.02	3.31	3.57	2.28	0.77	0.786	0.599	0.488	0.00655	1.01	0.792	0.224
